# Laboratory results reported in PubChem BioAssay (EPA / NIEHS).
# Records with an inconclusive call do not appear. Calls of active or inactive are those of the source. How the source made its calls, unless noted: active means hit-call score of the fitted dose curve at least 0.9, where 1 is the maximum; inactive means score below 0.9.
# Columns and labels:
# [1] = CCTE_Shafer_MEA_acute_spike_number: CCTE's Neural Acute Assay for Total Number of Spikes, Shafer Lab (AID 2284008);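 on AC50: curve fitted for decrease in spike count so AC50 reflects inhibitors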
# How it was run: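 Using an adaptive detector set to 8x rms noise, spikes were counted in 40-min windows before and after compound addition (0.03-40 uM) to rat cortical networks at 37 C; the well-level change from baseline was analysed relative to DMSO.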
# [2] = CCTE_Shafer_MEA_acute_firing_rate_mean: CCTE's Neural Acute Assay for Mean Firing Rate, Shafer Lab (AID 2284009);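 further: analyzed for loss of signal so actives lower firing rate relative to DMSO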
# How it was run: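 Rat primary cortical neurons on 48-well MEA plates, dosed at 0.03-40 uM on DIV 13 or 15; 40 min spontaneous activity recorded at 37 C before and after compound. Spike rate per electrode averaged per well, expressed as percent change from baseline.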
# [3] = CCTE_Simmons_MITO_basal_resp_rate: CCTE's HepG2 Seahorse XF Respirometric Screening Assay at Basal Respiratory State, Simmons Lab (AID 2284001); conditions: actives raise or lower the signal
# How it was run: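 HepG2 oxygen consumption on Seahorse XF96 after compound injection, 7 concentrations 125 nM–100 uM final, reads every 6 min over 72 min. Triplicate biological replicates; bidirectional fit vs DMSO; fenpyroximate and 2,4-dinitrophenol controls.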
# [4] = CCTE_Simmons_MITO_max_resp_rate: CCTE's HepG2 Seahorse XF Respirometric Screening Assay at Maximal Respiratory State [uncoupled], Simmons Lab (AID 2284002); conditions: actives raise or lower the signal
# How it was run: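 Uncoupled (FCCP) respiration of HepG2 cells served as the endpoint, with measurements at 6-minute intervals across a 72-minute run and compounds dosed at 7 concentrations up to 100 uM final.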
# [5] = CCTE_Simmons_MITO_inhib_resp_rate: CCTE's HepG2 Seahorse XF Respirometric Screening Assay at Inhibited Respiratory State [full ETC block], Simmons Lab (AID 2284006); conditions: actives raise or lower the signal
# Description: CCTE_Simmons_MITO is cell-based, respirometric assay using HepG2 cells and a Seahorse XF Analyzer to measure oxygen consumption rates over four temporal phases spanning a total of 72 minutes: pre-injection (pre-treatment), basal (following test compound injection), maximal (following FCCP uncoupler injection), and inhibited (following rotenone/antimycin A injection)CCTE_Simmons_MITO_inhib_resp_rate is one of 4 assay components calculated from the CCTE_Simmons_MITO assay. It is designed to make measurements of inhibited respiration using a form of respirometric reporter, as detected with […] signals by Seahorse XF96 technology. Data from the assay component CCTE_Simmons_MITO_inhib_resp_rate was analyzed at the endpoint, CCTE_Simmons_MITO_inhib_resp_rate_OCR, with bidirectional fitting relative to DMSO as the negative control and baseline of activity. Using a type of respirometric reporter, measures of inhibited respiration for gain or loss-of-signal activity can be used to understand cellular oxygen consumption as it relates to cellular respiration. To generalize the intended target to other relatable targets, this assay endpoint is annotated to the mitochondria intended target family, where the subfamily is respiration.
# Test chemicals were administered as a titrated series of 7 concentrations from 125 nM up to 100 uM [final] prior to kinetic endpoint detection at 6 minute intervals [3 min mix followed by 3 minutes measure] for 72 minutes. Three biological replicates of technical singles were run for every chemical concentration tested. Dimethylsulfoxide [DMSO] was used as the vehicle control. The electron transport chain inhibitor fenpyroximate was used as the positive control for decreased basal respiration and was administered as a titrated series of 6 concentrations from 250 nM up to 2.75 uM [final] with technical triplicates for the top concentration only. The uncoupler 2,4-dintirophenol was used as the positive control for increased basal respiration and was administered as a titrated series of 6 concentrations from 938 nM up to 40 uM [final] with technical triplicates for the top concentration only. A Seahorse XF Analzyer is required to measure the response.
# [6] = target: Nucleoli Translocation, AR (gene 367) (UniProt P10275); experiment: UPITT_HCI_U2OS_AR_TIF2_Nucleoli_Agonist: University of Pittsburgh U2OS Androgen Receptor-Transcriptional Intermediary Factor 2 (AR-TIF2) Agonism High Content Imaging Assay for Nucleoli Translocation (AID 2283998; active means hit-call score of the fitted dose curve at least 0.9, where 1 is the maximum)
# How it was run: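 High-content images quantify nucleolar accumulation of RFP-fused AR in cells also expressing GFP-TIF2; the endpoint is fitted as signal gain versus DMSO controls across final concentrations of 0.195 to 50 uM.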
# [7] = target: Ratio of Nucleoli Translocation and Cytoplasm, AR (gene 367) (UniProt P10275); experiment: UPITT_HCI_U2OS_AR_TIF2_Nucleoli_Cytoplasm_Ratio_Agonist: University of Pittsburgh U2OS Androgen Receptor-Transcriptional Intermediary Factor 2 (AR-TIF2) Agonism High Content Imaging Assay for Ratio of Nucleoli Translocation and Cytoplasm (AID 2284000; active means hit-call score of the fitted dose curve at least 0.9, where 1 is the maximum;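 further: hits raise the red nucleolar to cytoplasm ratio above vehicle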)
# How it was run: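 U2OS cells expressing RFP-tagged human AR and GFP-tagged TIF2; high-content imaging ratio of nucleolar to cytoplasmic red fluorescence, fitted as gain of signal vs DMSO. Single point at 20 uM final (0.2% DMSO); concentration-response 0.195-50 uM final (0.5% DMSO).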
# [8] = target: Ratio of Nucleoli Translocation and Cytoplasm, AR (gene 367) (UniProt P10275); experiment: UPITT_HCI_U2OS_AR_TIF2_Nucleoli_Cytoplasm_Ratio_Antagonist: University of Pittsburgh U2OS Androgen Receptor-Transcriptional Intermediary Factor 2 (AR-TIF2) Antagonism High Content Imaging Assay for Ratio of Nucleoli Translocation and Cytoplasm (AID 2283999; active means hit-call score of the fitted dose curve at least 0.9, where 1 is the maximum;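 further: antagonists lower the DHT-driven ratio of nucleolar to cytoplasmic red signal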)
# How it was run: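 U2OS cells expressing RFP-tagged human AR and GFP-tagged TIF2; compounds tested at 20 uM final (0.2% DMSO) in primary screen, 0.195–50 uM (0.5% DMSO) for concentration response. Readout: nucleolar-to-cytoplasmic red fluorescence ratio by high-content imaging, fitted relative to DHT.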
# [9] = CCTE_Simmons_MITO_viability: CellTiter-Glo Viability Assessment for CCTE's HepG2 Seahorse XF Respirometric Screening Assay [post-hoc], Simmons Lab (AID 2284007; active means hit-call score of the fitted dose curve at least 0.9, where 1 is the maximum)
# How it was run: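 HepG2 cells from the Seahorse XF respirometry run were exposed 90 min to a 7-point series, 125 nM–100 uM final, DMSO vehicle; ATP content then read by luciferase luminescence. Three biological replicates, technical singles; loss of signal fitted versus DMSO.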
# [10] = system: DIO1 (gene 1733); experiment: CCTE_GLTED_hDIO1: CCTE's human Deiodinase 1 (DIO1) Inhibition Assay, Great Lakes Toxicology and Ecology Division (GLTED) Lab (AID 2283987; active means hit-call score of the fitted dose curve at least 0.9, where 1 is the maximum;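 further: isolated human DIO1 enzyme in a cell-free setup rather than cells; enzyme activity read as free iodide liberated from substrate via Sandell-Kolthoff colorimetry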)
# How it was run: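 Chemicals are tested on human DIO1 without cells for 3 h. Uninhibited enzyme frees iodide, which speeds cerium(IV) reduction by arsenic and is read by spectrophotometry.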
# Sequence of Nucleoli Translocation, AR (gene 367) (P10275 whole entry, looked up, the tested form may be a part): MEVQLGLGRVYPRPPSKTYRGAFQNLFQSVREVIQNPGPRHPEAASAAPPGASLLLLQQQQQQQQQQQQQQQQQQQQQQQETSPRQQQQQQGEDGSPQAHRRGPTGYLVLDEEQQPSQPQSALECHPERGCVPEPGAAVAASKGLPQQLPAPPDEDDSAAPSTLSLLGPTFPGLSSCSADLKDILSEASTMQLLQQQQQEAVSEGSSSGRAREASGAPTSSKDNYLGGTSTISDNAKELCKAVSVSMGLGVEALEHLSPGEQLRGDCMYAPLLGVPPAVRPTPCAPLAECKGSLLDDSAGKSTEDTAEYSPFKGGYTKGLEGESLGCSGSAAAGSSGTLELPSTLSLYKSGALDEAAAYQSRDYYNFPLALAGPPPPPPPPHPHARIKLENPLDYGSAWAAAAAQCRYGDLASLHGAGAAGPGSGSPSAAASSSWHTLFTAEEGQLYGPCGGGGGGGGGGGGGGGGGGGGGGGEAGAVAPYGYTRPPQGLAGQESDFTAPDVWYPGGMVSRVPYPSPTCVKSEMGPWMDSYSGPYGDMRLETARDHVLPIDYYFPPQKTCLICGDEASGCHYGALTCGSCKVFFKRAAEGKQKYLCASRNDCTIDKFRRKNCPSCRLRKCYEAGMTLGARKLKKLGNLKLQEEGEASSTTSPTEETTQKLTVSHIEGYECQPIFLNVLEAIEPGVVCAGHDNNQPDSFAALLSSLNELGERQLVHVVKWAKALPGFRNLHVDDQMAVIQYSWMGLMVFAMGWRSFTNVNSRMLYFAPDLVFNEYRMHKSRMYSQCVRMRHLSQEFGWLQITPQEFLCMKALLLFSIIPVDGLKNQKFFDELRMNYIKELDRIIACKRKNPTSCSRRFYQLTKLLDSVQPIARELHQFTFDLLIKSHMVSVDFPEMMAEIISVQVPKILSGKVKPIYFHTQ
# Sequence of Ratio of Nucleoli Translocation and Cytoplasm, AR (gene 367) (P10275 whole entry, looked up): as the sequence (P10275 whole entry, looked up, the tested form may be a part) above
compound,measurement,setting,value
CCOc1ccc(C(C)(C)COCc2cccc(Oc3ccccc3)c2)cc1,outcome,[1],inactive
same,outcome,[2],inactive
CCC(C)(C)c1ccc(O)cc1,AC50,[3],49.9 µM (active)
same,AC50,[4],42.5 µM (active)
same,outcome,[5],inactive
same,AC50,[1],0.186 µM (active)
same,AC50,[2],0.186 µM (active)
CCOP(=S)(Oc1ccc([N+](=O)[O-])cc1)c1ccccc1 (stereo not given),AC50,[1],24.9 µM (active)
same,AC50,[2],25 µM (active)
CC(Cl)(Cl)C(=O)O,outcome,[1],inactive
same,outcome,[2],inactive
CC(C)(C)c1ccccc1OP(=O)(Oc1ccccc1)Oc1ccccc1,AC50,[1],1.33 µM (active)
same,AC50,[2],1.33 µM (active)
COCCOCCO,outcome,[1],inactive
same,outcome,[2],inactive
CCN(CC)c1ccccc1,outcome,[6],inactive
same,outcome,[7],inactive
O=P(OCC(Br)CBr)(OCC(Br)CBr)OCC(Br)CBr (stereo not given),outcome,[6],inactive
same,outcome,[8],inactive
same,outcome,[7],inactive
CC(C)(C)N(NC(=O)c1ccc(Cl)cc1)C(=O)c1ccccc1,outcome,[6],inactive
same,outcome,[8],inactive
CCNc1nc(Cl)nc(NC(C)(C)C)n1,outcome,[6],inactive
same,outcome,[7],inactive
CCOP(=S)(OCC)SCSCC,outcome,[3],inactive
same,AC50,[4],50 µM (active)
same,outcome,[5],inactive
same,outcome,[9],inactive
CO/N=C(/C(=O)OC)c1ccccc1COc1ccccc1C,outcome,[6],inactive
same,outcome,[8],inactive
same,outcome,[7],inactive
c1cc2c3c(cccc3c1)CC2,outcome,[8],inactive
same,outcome,[7],inactive
O=C(O)C1C(C(=O)O)C2(Cl)C(Cl)=C(Cl)C1(Cl)C2(Cl)Cl (stereo not given),outcome,[1],inactive
same,outcome,[2],inactive
c1ccc2c(c1)Nc1ccccc1S2,AC50,[1],4.42 µM (active)
same,AC50,[2],4.45 µM (active)
ClC1=C(Cl)C2(Cl)C3C(Cl)C(Cl)CC3C1(Cl)C2(Cl)Cl (stereo not given),outcome,[6],inactive
same,outcome,[8],inactive
same,outcome,[7],inactive
same,outcome,[1],inactive
same,outcome,[2],inactive
CCCCCCCc1ccc(O)cc1,AC50,[10],77 µM (active)
same,AC50,[6],19.2 µM (active)
same,AC50,[8],79.6 µM (active)
same,AC50,[7],28.9 µM (active)
same,AC50,[3],40.4 µM (active)
same,AC50,[4],27.6 µM (active)
same,outcome,[5],inactive
CCC1(c2ccccc2)C(=O)N=C(O)NC1=O (stereo not given),outcome,[1],inactive
same,outcome,[2],inactive
Cc1ccc(N)cc1N,outcome,[3],inactive
same,outcome,[4],inactive
same,outcome,[5],inactive
same,outcome,[1],inactive
same,outcome,[2],inactive
ClC(Cl)=C(c1ccc(Cl)cc1)c1ccccc1Cl,outcome,[6],inactive
same,outcome,[8],inactive
same,outcome,[7],inactive
O=c1ssc(Cl)c1Cl,AC50,[10],0.149 µM (active)
ClC(Cl)(Cl)c1ccccc1,outcome,[3],inactive
same,outcome,[4],inactive
same,outcome,[5],inactive
same,outcome,[9],inactive
same,outcome,[1],inactive
same,outcome,[2],inactive
CC1(C)CN=C(NN=C(/C=C/c2ccc(C(F)(F)F)cc2)/C=C/c2ccc(C(F)(F)F)cc2)NC1,outcome,[6],inactive
same,outcome,[8],inactive
same,outcome,[7],inactive
Nc1ccc2ccccc2c1,AC50,[1],0.109 µM (active)
same,AC50,[2],0.109 µM (active)
CC(C)(C)c1ccc(O)cc1,AC50,[3],37.2 µM (active)
same,outcome,[4],inactive
same,outcome,[5],inactive
same,outcome,[9],inactive
COP(=O)(CCC(=O)NCO)OC,outcome,[1],inactive
same,outcome,[2],inactive
CCCCN(CC)C(=O)SCCC,outcome,[6],inactive
same,outcome,[8],inactive
same,outcome,[7],inactive
[N-]=[N+]=[N-],outcome,[6],inactive
same,outcome,[8],inactive
same,outcome,[7],inactive
same,outcome,[3],inactive
same,AC50,[4],50 µM (active)
same,outcome,[5],inactive
same,outcome,[1],inactive
same,outcome,[2],inactive
COC(=O)C(F)(F)C(F)(F)OC(F)(C(F)(F)F)C(F)(F)OC(F)=C(F)F (stereo not given),AC50,[10],0.494 µM (active)
C=CC(=O)OCC(F)(F)C(F)F,AC50,[10],19.8 µM (active)
CCCCC(CC)COP(=O)(Oc1ccccc1)Oc1ccccc1 (stereo not given),outcome,[6],inactive
same,outcome,[8],inactive
same,outcome,[7],inactive
same,AC50,[1],15 µM (active)
same,AC50,[2],15 µM (active)
